Source: PubChem BioAssay (several laboratories)
Shown are actives, neighbours in structure and some others; about 4% of the full set was active somewhere.
CCHF vOTU inh – CCHFV vOTU protease inhibitors, primary screen, biochemical, Pep-AMC substrate, fluorescence. actives 0.55% (n = 370,000). AID 651958, 2012. Crimean-Congo hemorrhagic fever virus L polyprotein viral ovarian tumor (vOTU) protease …. inhibition, % at 11.5 µM; also: 0% = vehicle wells with enzyme and 100% = no enzyme wells
GDH-TPI counter – GDH-TPI coupling enzyme inhibitors, primary screen, artefact control for M. tuberculosis FBA inhibitor project, biochemical, absorbance, full deck; GDH-TPI coupled enzyme counterscreen, NADH absorbance; inhibition, % at 4.8 µM; actives 1.2% (n = 360,000); AID 588335, 2011;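 also: 0% = DMSO wells and 100% = wells lacking the enzyme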
MazF activator – activators of E. coli MazEF toxin-antitoxin RNase, primary screen, biochemical, fluorescence, uHTS; Endoribonuclease toxin MazF (Escherichia coli (strain K12)), P0AE70; FAM/BHQ RNA-DNA oligo cleavage fluorescence, 5 h; activation, % at 20 µM; actives 0.32% (n = 350,000); in the data active = activation above about 50%
Target sequence (P0AE70 whole entry, looked up): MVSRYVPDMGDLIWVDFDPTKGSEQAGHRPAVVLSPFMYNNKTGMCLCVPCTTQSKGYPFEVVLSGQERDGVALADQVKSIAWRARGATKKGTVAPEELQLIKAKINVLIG
Mtb FBA inh – Mtb FBA enzyme inhibitors, primary screen, biochemical, fluorescence, strain H37Rv. AID 588726, 2011. inhibition, % at 1 µM. actives 2.3% (n = 360,000). Fructose-bisphosphate aldolase (Mycobacterium tuberculosis (strain ATCC 25618 / H37Rv)), …. purified M. tuberculosis FBA, fluorescence read-out; in the data active = inhibition above about 27%;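 also: 0% = vehicle and 100% = reference inhibitor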
Target sequence (P9WQA3 whole entry, looked up): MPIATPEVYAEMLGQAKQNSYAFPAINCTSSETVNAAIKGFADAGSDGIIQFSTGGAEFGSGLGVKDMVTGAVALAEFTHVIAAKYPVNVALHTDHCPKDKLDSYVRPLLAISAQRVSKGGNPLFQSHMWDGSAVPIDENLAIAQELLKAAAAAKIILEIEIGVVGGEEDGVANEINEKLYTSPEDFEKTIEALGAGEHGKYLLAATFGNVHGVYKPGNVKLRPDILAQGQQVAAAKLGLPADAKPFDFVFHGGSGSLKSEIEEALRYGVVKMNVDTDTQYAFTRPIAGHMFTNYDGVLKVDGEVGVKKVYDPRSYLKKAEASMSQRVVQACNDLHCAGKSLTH
Mtb betalactam – beta-lactam sensitization of Mtb H37Rv, H37Rv | inhibition, % at 25 µM | AID 434955, 2010 | actives 0.27% (n = 330,000) | M. tuberculosis H37Rv growth with meropenem, percent inhibition; call rule not given here;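 also: growth measured after seven days incubation then overnight dye step; 0% = bacteria only wells and 100% = bacteria with antibiotic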
Active calls of the source: *; ? = inconclusive; / = no result given; + = active, no number; ! = not confirmed by another sample. Rule as the data show it, unless noted: active = inhibition above about 30%; inactive = the rest.

SMILES | CCHF vOTU inh | GDH-TPI counter | MazF activator | Mtb FBA inh | Mtb betalactam
CCOC(=O)c1cnn(-c2cc(C)nc3c(-c4ccccc4)c(C)nn23)c1N | 3.0 | -1.5 | -4.3 | 11.1 | -1.0
CCCOc1ccc(/C=C/c2c([N+](=O)[O-])c(=O)n(C)c(=O)n2C)cc1 | -2.4 | 39.2* | 1.0 | -1.5 | 5.1
COC(=O)[C@]12C[C@H](CC(=O)NCC3CCCCC3)C(=O)N(CCc3ccc(OC)c(OC)c3)C1=C[C@H](C(C)C)O[C@@H]2C1CC1 | 19.8 | / | / | / | /
Cc1ccc(-c2cc(C#N)c3n(c2=O)CCC3)cc1 | -6.3 | / | / | / | /
COc1ccc2c(c1)c1ncn(CCN3CCNCC3)c(=O)c1n2C | -99.2 | 1.3 | 1.0 | 129.5* | -5.6
COc1ccccc1N=c1oc2cc(O)ccc2cc1C(=O)NCC1CCCO1 (stereo not given) | -219.2 | 22.8 | 7.6 | + | ?
CCOc1cccc(-c2nn3c(-c4cccc(C)c4)nnc3s2)c1 | 13.2 | / | / | / | /
NCCCCc1ccc2ccc3cccc4ccc1c2c34 | -4.3 | 11.5 | -2.0 | 2.0 | /
CCCc1cc(C(F)(F)F)c(C#N)c(=O)[nH]1 | -170.0 | 11.2 | -0.7 | 156.0* | -12.6
N#Cc1ccc(C(=O)N/N=C/c2cn(CC(=O)O)c3ccccc23)c(F)c1 | 18.4 | 35.7* | -2.7 | -5.6 | 3.4
CCCCNC(=O)c1cn(CC)c2cc(N3CCN(C)CC3)c(F)cc2c1=O | -9.9 | 8.9 | -1.8 | 22.4 | -1.0
CCc1cc(=O)oc2c3c(cc(OCC(=O)NCCCOC)c12)OC(C)(C)CC3 | -254.0 | 9.5 | 10.2 | + | -3.8
CCOC(=O)N1CCc2c(sc3c2C(=O)NC(c2ccccc2)N3)C1 (stereo not given) | / | 12.3 | 9.0 | 58.4* | 1.6
Cc1c(/C=N/Nc2ccc(F)cc2)c(O)n(C)c(=O)c1C#N | 9.1 | 33.2* | 1.0 | -5.9 | 85.3
O=C(N/N=C/c1ccsc1)c1c[nH]c2ccccc12 | 5.7 | 9.0 | -4.0 | 2.0 | 10.2
c1ccc(-c2nc3c(ccc4ccccc43)[nH]2)nc1 | -13.7 | 33.3* | 11.1 | 15.5 | 97.0
Cc1ccc(S(=O)(=O)N(CC(=O)NCc2ccccn2)c2ccc(Cl)cc2)cc1 | 5.2 | -5.2 | 1.3 | 1.4 | -11.5
CCCCN(C)C(=O)c1ccc(Nc2nc(C(N)CCc3ccccc3)cs2)nc1 (stereo not given) | 25.1 | 6.2 | / | 6.7 | /
COC(=O)[C@]12C[C@H](CC(=O)NCCCCc3ccccc3)C(=O)N(Cc3ccccc3)C1=C[C@H](C(C)C)O[C@@H]2C1CC1 | 26.0 | / | / | / | /
CCOc1ccc(CCNC(=O)c2cc3ccsc3n2C)cc1OCC | 13.7 | / | / | / | /
COc1ccc(/C=C/C(=O)O/N=C(\N)c2ccccc2)cc1OC | 5.5 | 39.6* | 6.9 | 6.0 | 4.6
CCc1nn2c(N)c(/C=C3\C=Nc4ccccc43)c(=O)nc2s1 | 0.9 | 33.3*! | -8.0 | 2.6 | 4.6
CCOC(=O)[C@]12CCCC=C1N(Cc1ccc(OC)cc1)C(=O)[C@@H]2CC(=O)N1CCN(C(=O)c2ccco2)CC1 | -7.1 | / | / | / | /
CCOC(=O)CCCNC(=O)OC1CC2CC1[C@H]1CCCCN1[C@H]2Cc1ccccc1 (stereo not given in full) | -3.5 | / | / | / | /
CCCc1nc2ccc(C)cn2c1Cc1ccccc1 | -6.2 | / | / | 7.5 | /
SMILES | CCHF vOTU inh | GDH-TPI counter | MazF activator | Mtb FBA inh | Mtb betalactam
COC(=O)[C@]12C[C@H](CC(=O)NCCCN3CCCC3=O)C(=O)N(CCc3ccc(OC)c(OC)c3)C1=C[C@H](C(C)(C)C)O[C@@H]2C | 6.5 | / | / | / | /
O=C(NCC1CCCO1)c1onc(CSc2ccccc2)c1C(=O)O (stereo not given) | 5.8 | -0.8 | 2.3 | -1.1 | -1.9
COCCSc1nc2sc3c(c2c(=O)n1-c1ccccc1)CCN(C)C3 | / | 31.4* | -9.7 | 13.5 | /
CCCCc1cc(=O)oc2cc(C)cc(OCC(=O)O)c12 | -45.7 | 23.1 | -3.1 | 152.2* | 11.2
COCCNC(=O)c1c(N)n(CCCn2ccnc2)c2nc3ccccc3nc12 | -179.4 | 15.7 | 6.2 | 131.6* | 2.5
O=C(O)c1ccc(Nc2nc(-c3cccnc3)cs2)cc1O | 6.3 | 43.4* | 2.5 | -2.0 | 90.2
O=C(/C=C/Nc1cccc(C(F)(F)F)c1)c1ccc(Oc2ncccn2)cc1 | 4.6 | 32.5* | 2.3 | -0.9 | 2.7
O=c1c2c(nc3c(-c4cccc5ccccc45)c[nH]n13)CCC2 | -3.9 | 4.9 | 0.7 | 129.4* | 70.6
Cc1cccn2c(=O)c3cc(C(=O)NCC4CCCO4)c(=N)n(CCN4CCOCC4)c3nc12 (stereo not given) | -126.8 | 23.9 | 5.9 | 145.3* | -4.1
CC(C)c1ccc(-n2cccc2/C=C2/C(=N)N3C=CSC3=NC2=O)cc1 | 17.2 | 18.5 | -5.2 | -5.7 | 89.5
O=C(CSc1nc(-c2ccco2)cc(C(F)(F)F)n1)NCC1CCCO1 (stereo not given) | 5.9 | 31.4* | 3.4 | 0.5 | 2.2
O=C(O)CSCC(=O)Nc1ccc(-c2nc3ccccc3s2)cc1 | -54.5 | 23.4 | -8.5 | 115.9* | -2.6
CCOC(=O)[C@@]12CCCC3=C1N(CCC3)C(=O)[C@H]2CC(=O)NCC12CC3CC(CC(C3)C1)C2 | 6.1 | / | / | / | /
COC(=O)C1CCCN(C(=O)C2CCN(S(=O)(=O)c3cccs3)CC2)C1 (stereo not given) | -6.7 | / | / | / | /
Cc1ccc(S(=O)(=O)N2CCN(CC(=O)NC(=O)NCc3ccccc3)CC2)cc1C | -2.8 | 0.0 | 95.0* | 2.3 | 5.4
CCOC(=O)CSc1nc2sc3c(c2c(=O)n1C1CCCCC1)CCN(C)C3 | -42.7 | 39.2* | 3.9 | 20.5 | 63.6
O=C(Nc1ccc(F)cc1)OCc1cn(Cc2ccc(Cl)cc2)nn1 | -0.2 | / | / | / | /
CCOC(=O)[C@]12CCCCC/C=C\1N(Cc1ccc(OC)cc1)C(=O)[C@H]2CC(=O)NCc1cccs1 | 7.7 | / | / | / | /
CCCn1c(SCC(=O)NCc2ccc(F)cc2)n[nH]c1=O | 20.2 | 0.0 | 5.3 | 3.4 | -1.6
CC(=O)Nc1cc2oc3ccccc3c2cc1[N+](=O)[O-] | -1.2 | 7.1 | 10.0 | -2.9 | /
CCC1=[N+](CC(=O)c2ccc(C)cc2)CCn2cccc21 | -3.5 | 35.4* | -8.8 | 2.9 | -9.6
Oc1ccc(-c2nc(-c3ccc(F)cc3)c(-c3ccncc3)[nH]2)cc1 | 6.5 | 18.8 | -0.8 | 2.2 | 0.4
CS(=O)(=O)c1ccc2nc(NC(=O)c3ccco3)sc2c1 | 19.8 | 46.0* | 1.6 | -2.4 | -1.9
CN(C(=O)c1ccc(Br)o1)C1CCCCC1 | -0.9 | 1.4 | 0.9 | 0.4 | -3.2
Cc1c(/C=N/Nc2nc3ccccc3[nH]2)c2ccccc2n1C | -1.1 | 32.4* | 0.8 | 1.3 | 97.0
CN1c2ccccc2C(O)=C(C(=O)Nc2ccccc2)S1(=O)=O | 8.5 | 8.5 | -5.6 | 6.7 | 5.9
